Drawing on PubChem BioAssay (NCATS), this text covers Potency, outcome and max response for 37 compounds.

A short description of test [1]: Confirmatory qHTS for VERO E6 Cytotoxicity Assay: Counterscreen for SARS-CoV-2 CPE Assay (AID 1508605; calls by dose curve; note: nearly all actives have a fitted effect of over 60% in size; note: potency is the fitted concentration of half-maximal effect). Background: qHTS replaces the single test concentration by a dilution series.
The nature of test [2]: Primary qHTS for inhibitors of La Crosse Virus (LACV) - induced cell death in SH-SY5Y cells (AID 1508616).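 Note: top concentration of the series differs between compounds; higher means more rescue of cells from virus-induced death.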 The method, boiled down:
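Readout was luminescence from ATPLite 1step added after a 6-day LACV infection (0.01 MOI) of SH-SY5Y cells that had received pin-transferred compound 24 hr after seeding.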

The target in test [3] is Calcium and integrin-binding protein 1 (Homo sapiens) (UniProt Q99828). The experiment in a line: Primary qHTS for Identification of Calcium Integrin Binding Protein 1 (CIB1) Competitor (AID 1508620).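 Note: GST tagged CIB1 binding a fluorescein labelled alphaIIb integrin peptide tracer; top concentration of the series differs between compounds.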 The method, boiled down: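 Fluorescence polarization competition: CIB1-GST (1 uM final) preincubated with compound 15 min at room temperature, then FITC-labeled alphaIIb peptide (100 nM final) added for another 15 min. Polarization read at Ex 480/Em 540.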
Chain of Calcium and integrin-binding protein 1 (Homo sapiens) (Q99828 whole entry, looked up): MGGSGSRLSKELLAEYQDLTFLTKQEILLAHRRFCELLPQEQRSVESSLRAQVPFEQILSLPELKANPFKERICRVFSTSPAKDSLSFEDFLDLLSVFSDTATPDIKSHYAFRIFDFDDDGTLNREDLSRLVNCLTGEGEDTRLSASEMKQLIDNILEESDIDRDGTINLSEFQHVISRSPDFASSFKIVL

For test [4] the target is unchanged. The experiment in a line: Validation qHTS for Identification of Calcium Integrin Binding protein 1 (CIB1) Competitor (AID 1508618). The method, boiled down: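 Fluorescence polarization with 1 uM CIB1-GST and 100 nM FITC-alphaIIb peptide in HEPES pH 7.4, NaCl, 5 mM CaCl2, Tween20. Compounds at up to 114 uM final, preincubated with protein 15 min; read after 15 min more at RT.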

Test [5] can be described thus: Primary qHTS for small molecule stabilizers of the endoplasmic reticulum resident proteome: Secreted ER Calcium Modulated Protein (SERCaMP) assay (AID 1508630). Note: potency is the fitted concentration of half-maximal effect. The gist of the method: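 GLuc-SERCaMP-expressing SH-SY5Y cells, pretreated 16 h with compound, are challenged with thapsigargin to empty ER calcium stores; after 4 h, coelenterazine is added directly to the medium and luminescence is imaged.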

The nature of test [6]: Confirmatory qHTS for small molecule stabilizers of the endoplasmic reticulum resident proteome: Secreted ER Calcium Modulated Protein (SERCaMP) assay (AID 1508628). Note: nearly all actives have a fitted effect of over 40% in size. Note: potency is the fitted concentration of half-maximal effect. The method, boiled down: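 We seeded SH-SY5Y-GLuc-SERCaMP cells, added compounds (three concentrations in the primary run, eleven up to 76.6 uM in confirmation), incubated 16 h, depleted ER calcium with thapsigargin, and read luciferase 4 h later.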

The target in test [7] is Calcium and integrin-binding protein 1 (Homo sapiens) (UniProt Q99828). The experiment in a line: Confirmatory qHTS for Identification of Calcium Integrin Binding Protein 1 (CIB1) Competitor (AID 1508617). Note: nearly all actives have a fitted effect of over 65% in size. Note: potency is the fitted concentration of half-maximal effect. The method, boiled down: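 FP competition: CIB1-GST (1 uM final) in 5 mM HEPES pH 7.4, 125 mM NaCl, 5 mM CaCl2, 0.01% Tween20 preincubated 15 min RT with compounds (up to 114 uM), then FITC-alphaIIb peptide (100 nM), 15 min RT; Ex 480/Em 540.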

Test [8] can be described thus: Confirmatory qHTS for activators (rescue) of SARS-CoV-2 Cytopathic Effect (CPE) (AID 1508606; calls by dose curve; note: potency is the fitted concentration of half-maximal effect; nearly all actives have a fitted effect of over 70% in size). As to conditions: Vero E6 SARS-CoV-2 CPE rescue, viability luminescence.
Test [9] in a line: Cell Viability qHTS for small molecule stabilizers of the endoplasmic reticulum resident proteome (AID 1508629).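 Note: human SH-SY5Y neuroblastoma cells carrying the GLuc-SERCaMP reporter; compound exposure about 46 h in total before the viability read.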 As to conditions: cell viability counter-screen, 100 nM thapsigargin for final 4 h.
A short description of test [10]: Counterscreen qHTS for small molecule stabilizers of the endoplasmic reticulum resident proteome: GLuc-NoTag assay (AID 1508627).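 Note: SH-SY5Y cells given compound then 100 nM thapsigargin to empty ER calcium; series mostly up to about 76 µM.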 The method, boiled down: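 SH-SY5Y cells stably expressing constitutively secreted GLuc (no SERCaMP tag) were pre-incubated 5 h, treated with compound for 19 h, then 100 nM thapsigargin for 4 h at 37C; medium GLuc read by coelenterazine luminescence.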
On the technique in general: The purpose of a counterscreen is to sort out artefacts and off-target activity.

Each structure is given as a SMILES string. Where “and” joins values, the source holds several entries; their conditions need not be identical. Equal values may be shown once. Results filed as inconclusive are left out. A call without a number means that no potency is given here. Unmarked numbers belong to inactive results. Calls of active or inactive are those of the source. Unless noted, calls come from the whole dose curve; as a rule, active = well fitted curve in the direction sought with a large enough effect; inconclusive = small, poorly fitted or top-dose-only effect, or another doubt; inactive = no such curve, though single readings can be large; an effect the other way counts as inactive or inconclusive.

Take `CNCCC=C1c2ccccc2CCc2ccccc21`: in test [1], the Potency entry is “inactive”.

`NC(=O)CS(=O)C(c1ccccc1)c1ccccc1` (stereo not given): the result in test [2] was inactive. For the same compound, the Potency result in test [3] is “inactive”.

In the case of `COC(=O)[C@@H](N)CCCN/C(N)=N/[N+](=O)[O-]`, in test [2], the outcome was inactive. The Potency result in test [3] is “inactive”.

Consider `Clc1cccc(SC2CCNCC2)n1`, for which the outcome in test [2] was inactive. Further, in [3], the Potency result was “inactive”.

For `Clc1ccccc1N1CCNCC1`, the outcome in [2] was inactive. Moreover, the Potency entry in test [3] was “inactive”.

With `CC(=O)C1CCOC1=O` (stereo not given), the result in [2] was inactive. Moreover, the Potency result in [3] is “inactive”.

As for `CC(C)N(CCC(C(N)=O)(c1ccccc1)c1ccccn1)C(C)C` (stereo not given), the result in test [2] and in [4] was inactive. Moreover, the Potency result in [3] and in test [5] was “inactive” each time.

For the compound `CCC1(c2ccc(N)cc2)CCC(=O)NC1=O` (stereo not given), the outcome in test [2] and in [4] was inactive. Further, the Potency result in [3] and in test [5] was “inactive” each time.

Turning to `O=[N+]([O-])O[C@H]1CO[C@H]2[C@@H]1OC[C@H]2O[N+](=O)[O-]`, in test [2], the compound was classed as inactive. The Potency entry in test [3] was “inactive”.

`O=C(CCCN1CCC2(CC1)C(=O)NCN2c1ccccc1)c1ccc(F)cc1`: the Potency result in test [1] and in test [3] was “inactive” throughout. Further, the outcome in test [4] was inactive. Besides, the Potency is 5.62 µM (active) and 2.24 µM (active) and 3.16 µM (active) in test [6]; 1 µM (active) in test [5].

`CNCCCC12CCC(c3ccccc31)c1ccccc12`: the Potency result in test [1] is “inactive”.

In the case of `CN1[C@@H]2CC[C@H]1CC(OC(c1ccccc1)c1ccccc1)C2` (stereo not given in full), the Potency entry in test [1] was “inactive”.

As to `CC(C)(N)Cc1ccccc1Cl`, the compound was called inactive in test [2]. In test [3], the Potency entry is “inactive”.

In the case of `CC(NC(C)(C)C)C(=O)c1cccc(Cl)c1` (stereo not given), the call in test [2] and in test [4] was inactive. The Potency result in test [3] and in test [5] was “inactive” in each case.

In the case of `O=c1[nH]oc2c1CCNC2`, the call in [2] and in test [4] was inactive. Further, the Potency result in [3] and in test [5] was “inactive” throughout.

With `O=C(O)c1ccc(=O)[nH]c1`, in [2], the outcome was inactive. Also, the Potency result in test [3] was “inactive”.

For `C#CC(O)(C=CCl)CC` (stereo not given), the compound was classed as inactive in test [2]. In addition, the Potency result in [3] was “inactive”.

As for `O=P1(N(CCCl)CCCl)NCCCO1` (stereo not given), the result in test [2] and in test [4] was inactive. In addition, the Potency result in test [3] and in test [5] was “inactive” each time.

As to `NCCc1ccc(O)cc1`, the compound was called inactive in test [2] and in [4]. Besides, the Potency entry in test [3] and in [5] was “inactive” throughout.

Take `CC(C)(C)c1ccc(O)cc1`: in [2], the compound was called inactive.

For the compound `CC(=O)OCC1=C(C(=O)O)N2C(=O)[C@@H](N)[C@H]2SC1`, the compound was classed as inactive in [2]. In addition, in test [3], the Potency result was “inactive”.

Turning to `CCOC(=O)CC(SP(=S)(OC)OC)C(=O)OCC` (stereo not given), the call in test [2] was inactive. In addition, the Potency in [7] was 100 µM (active). For the same compound, the Potency result in [3] and in [5] was “inactive” each time.

`CC(Cc1ccccc1)NCCn1cnc2c1c(=O)n(C)c(=O)n2C` (stereo not given): the compound was classed as inactive in test [2]. In addition, in test [3], the Potency entry is “inactive”.

With `CCC1(CC)C(=O)C=CNC1=O`, the outcome in test [2] was inactive. In addition, the Potency result in test [3] was “inactive”.

Take `CN1CCN(C(c2ccccc2)c2ccc(Cl)cc2)CC1` (stereo not given): the Potency entry in test [1] is “inactive”.

`CNCCCCOc1ccccc1Cc1ccccc1`: the Potency result in test [1] is “inactive”.

For `CN1CCN(CCC=C2c3ccccc3Sc3ccc(S(=O)(=O)N(C)C)cc32)CC1`, the Potency in test [1] is 11.2 µM (active).

Regarding `CC(C)c1cccc(C(C)C)c1O`, the outcome in test [2] and in [4] was inactive. In addition, the Potency result in test [3] and in test [5] was “inactive” in each case.

On to `CN1C(=O)CCS(=O)(=O)C1c1ccc(Cl)cc1` (stereo not given), for which the result in test [2] and in [4] was inactive. The Potency result in test [3] and in test [5] was “inactive” each time.

For `N#Cc1ccc2c(c1)N(CCCN1CCC(O)CC1)c1ccccc1S2`, the Potency entry in test [1] is “inactive”. Further, the Potency in test [8] is 11.2 µM (active).

On to `CCOC(=O)C1=C(COCCN)NC(C)=C(C(=O)OC)C1c1ccccc1Cl` (stereo not given), for which, in [1], the Potency result is “inactive”.

For `C[C@H]1[C@@H]2Cc3ccc(O)cc3[C@@]1(C)CCN2C`, the Potency in test [6] is 22.4 µM (active).

Regarding `COc1c2c(cc3c1OCO3)CCN(C)C2`, the Potency entry in test [6] is “inactive”. The max response in test [9] was 7.99%.

Take `O=C1OC(c2ccc(O)c(S(=O)(=O)O)c2)(c2ccc(O)c(S(=O)(=O)O)c2)c2c(Br)c(Br)c(Br)c(Br)c21`: the Potency result in test [7] is “inactive”.

`O=c1oc2ccccc2c(O)c1Cc1c(O)c2ccccc2oc1=O`: the compound was called inactive in test [10]. Also, the Potency entry in [6] was “inactive”.

For `NNc1ccccc1`, the call in test [10] was inactive. In test [6], the Potency entry was “inactive”. Moreover, the max response in test [9] is -1.1%.

For the compound `CNCC(=O)c1ccc(O)c(O)c1`, the Potency entry in test [6] was “inactive”.
